Only some compounds are listed: those with a hit (about 2.9% of all), similar ones and a draw of the others.
EPAC1 agonist: human EPAC1 agonism, validation. O95398. EPAC1 Rap1b BODIPY-GDP exchange, fluorescence. Potency, µM, for the others: max response, positive = active, actives largely listed as activators. 1% of 16,000 active; note: nearly all actives have a fitted effect of over 70% in size
EPAC2 antag: human EPAC2 antagonism, validation | Q8WZA2 | EPAC2 Rap1B BODIPY-GDP exchange, fluorescence | Potency, µM (top dose mostly 112 µM), inactives show top-dose activity, negative = inhibition, actives largely listed as inhibitors | 1.7% of 16,000 active;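 note: 100% = activation by cAMP agonist control; nearly all actives have a fitted effect of over 40% in size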
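Normalized against a 6.5 mM cAMP agonist control, compounds were tested on 100 nM EPAC2 exchanging Rap1B-bound BODIPY-GDP (250 nM) for 50 uM GDP. Fluorescence drop (ex 480, em 540 nm) was tracked at room temperature over 30 min at 5-min intervals.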
Active calls of the source: *; i = inactive; ? = inconclusive; . = not tested or not shown; ! = a repeat was not active; [ ] = another dose, or the depositor's remark. Calls come from the whole dose curve; as a rule, active = well fitted curve in the direction sought with a large enough effect; inconclusive = small, poorly fitted or top-dose-only effect, or another doubt; inactive = no such curve, though single readings can be large; an effect the other way counts as inactive or inconclusive. Unless noted, % is set by controls: 0 for no effect and ±100 for the full control effect; potency is the fitted concentration of half-maximal effect.

SMILES	EPAC1 agonist	EPAC2 antag
C[C@@]12C(=O)OC(=O)[C@@]1(C)C1CCC2O1	-33%	12%
C=CC1=C(C(=O)O)N2C(=O)[C@@H](NC(=O)/C(=N/OCC(=O)O)c3csc(N)n3)[C@H]2SC1 (stereo in doubt)	-18%	-19%[56.6 µM]
C[C@]12CC[C@@H]3c4ccc(O)cc4CC[C@H]3[C@@H]1CC[C@@H]2OC(=O)CCC1CCCC1	?	-6%
COc1cccc(Nc2ncc3nc(C)c(=O)n(C[C@H]4CCCO4)c3n2)c1	6%	-11%
NCCc1ccc(O)c(O)c1	?	-10%
Nc1ccc(O)c(C(=O)O)c1	?	8%
CN1CCN(c2ncc3nc(-c4cccs4)c(=O)n(CCc4ccccc4)c3n2)CC1	112µM*	46%
COC(=O)Nc1nc2ccc(C(=O)c3cccs3)cc2[nH]1	-3%	79µM*!
C[C@@H]1C[C@H]2C3C[C@H](F)C4=CC(=O)C=CC4(C)[C@@]3(F)[C@@H](O)CC2(C)[C@@]1(O)C(=O)COC(=O)C(C)(C)C (some centres undefined)	-12%	-2%
COc1ccc(CNc2ccnc(-c3ccc4c(c3)OCO4)n2)c(OC)c1	15%	-24%
O=C(C[n+]1cccc2cc(Cl)ccc21)c1ccc(Br)cc1	112µM*	-26%
O=c1c(-c2cccs2)nc2cnc(N3CCOCC3)nc2n1Cc1ccc(F)cc1	1%	-1%
COCCOC(=O)C1=C(C)NC(C)=C(C(=O)OC(C)C)[C@@H]1c1cccc([N+](=O)[O-])c1	0%	50µM*
COCC(=O)Nc1cc(C(=O)N2CCC(c3ccccc3)CC2)cc2nc(-c3ccccc3)n(C)c12	-2%	?
COc1ccc(CNC(=O)C[C@H]2C(=O)N(Cc3ccc(OC)cc3)C[C@@H]2Cc2ccccc2)cc1	2%	?
CCOC(=O)C1=C(C)NC(C)=C(C(=O)OC)C1c1cccc([N+](=O)[O-])c1 (centres undefined)	0%	7.9µM*!
Oc1ccc(Cl)cc1Sc1cc(Cl)ccc1O	-30%	50µM*
CCCCCCCCCCCCCCCC[n+]1ccc(/C=C/c2c(C)[nH]c3ccccc23)cc1	-45%	?
C=C[C@]1(C)C[C@@H](OC(=O)CSCCN(CC)CC)[C@]2(C)[C@H](C)CC[C@]3(CCC(=O)[C@H]32)[C@@H](C)[C@@H]1O	-26%	1%
CN1CCC(=C2c3ccccc3CCc3cccnc32)CC1	6%	7%
Cc1cccc(CNC(=O)c2cnn(-c3nccc(-c4cccs4)n3)c2C(C)C)n1	-9%	-23%
COC(=O)[C@H]1[C@@H]2C[C@@H]3c4[nH]c5ccccc5c4CCN3C[C@H]2CC[C@H]1O	-3%	-7%
COc1ccc2c(c1)OCC(Cc1ccc(OC)c(OC)c1)C2=O (centres undefined)	?	45µM*
CCC[C@@]1(CCc2ccccc2)CC(O)=C([C@H](CC)c2cccc(NS(=O)(=O)c3ccc(C(F)(F)F)cn3)c2)C(=O)O1	23%	.
COc1ccc2c(c1)OCC(Cc1ccc(OC)c(OC)c1)C2O (centres undefined)	-12%	?
SMILES	EPAC1 agonist	EPAC2 antag
O=C(c1cnccn1)N1CCC[C@@]2(CCN(C(c3ccccc3)c3ccccc3)C2)C1	7%	50µM*
CSc1ccccc1C(=O)NCc1nc(-c2cccc(NC(=O)c3ccoc3C)c2)oc1C	9%	-26%
O=S(=O)(O)c1ccc2c(N=Nc3ccc(S(=O)(=O)O)c4ccccc34)c(O)c(S(=O)(=O)O)cc2c1	-63%	50µM*
COc1ccc2c(c1)CCc1cnc(-n3ncc(C(=O)NCCCc4ccncc4)c3C)nc1-2	-8%	-15%
CCOC(=O)N1CCC(=C2c3ccc(Cl)cc3CCc3cccnc32)CC1	16%	35µM*!
COC(=O)C1=C(C)NC(C)=C(C(=O)OCC(C)C)C1c1ccccc1[N+](=O)[O-] (centres undefined)	-72%	?
CC(=O)N1CCN(c2ccc(OCC3CO[C@@](Cn4ccnc4)(c4ccc(Cl)cc4Cl)O3)cc2)CC1 (some centres undefined)	?	35µM*
CC1(C)[C@H]2CC[C@]1(C)[C@H](O)C2	18%	10%
O=c1cnc2cnc(Oc3cccc(Cl)c3)nc2n1Cc1ccc(F)cc1	8%	10µM*
CCCCCCC[n+]1ccc(/C=C/c2c(C)[nH]c3ccccc23)cc1	100µM*	i
COCC(=O)N1CCC2(CCN(Cc3cc(C(F)(F)F)cc(C(F)(F)F)c3)CC2)CC1	-65%	-25%
CCCCC[C@H](O)/C=C/[C@H]1[C@H](O)CC(=O)[C@@H]1C/C=C\CCCC(=O)O	-13%	-11%
Cc1cn([C@H]2C[C@H](F)[C@@H](CO)O2)c(=O)[nH]c1=O	-6%	-9%
